According to PubChem BioAssay AID1159580 (chemical genetic matrix, 2015):
Hit rate of the full screen: of about 5,500 compounds, about 2,000 (36%) were called active. Another 18% or so got no clear call; they are omitted. Cut-off read from the data, not from the text of the source: active = normalized growth mostly below about 0.91 (no sharp cut-off); inconclusive = no clear call, values can overlap the other calls; inactive = mostly above about 0.92. The list shows a part of the results.

Experiment: chemical genetic growth profiling, strain panel (AID 1159580);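 note: tested at 20 µM; growth read once vehicle control cultures reached saturation at 30 °C; 1 = growth at the plate median or of vehicle wells; lower values mean less growth of the strain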
Settings: growth OD

Measured: normalized growth

CC(=O)O[C@H]1C[C@@H](OC(C)=O)C(C)(C)C2CC(=O)[C@]3(C)C(CC[C@@]4(C)[C@H](c5ccoc5)OC(=O)[C@H]5O[C@]543)[C@]21C (some centres not stated)
inactive: S. cerevisiae deletion strains, locus YJR075W, strain HOC1, active compounds read low 1.01 | S. cerevisiae deletion strains, locus YKL009W, strain mrt4, active compounds read low 0.974 | S. cerevisiae deletion strains, locus YKL068W, active compounds read low 1.01 | S. cerevisiae deletion strains, locus YKL085W, strain MDH1 (second series), active compounds read low 1.01 | S. cerevisiae deletion strains, locus YKL085W, strain MDH1, active compounds read low 1.01 | S. cerevisiae deletion strains, locus YKL160W, strain elf1, active compounds read low 0.998 | S. cerevisiae deletion strains, locus YKL190W, strain CNB1, active compounds read low 0.998 | S. cerevisiae deletion strains, locus YKR001C, strain vps1, active compounds read low 1.03 | S. cerevisiae deletion strains, locus YKR026C, strain gcn3, active compounds read low 0.993 | S. cerevisiae deletion strains, locus YKR091W, strain srl3, active compounds read low 0.991 | S. cerevisiae deletion strains, locus YLL001W, strain dnm1, active compounds read low 0.99 | S. cerevisiae deletion strains, locus YLL026W, active compounds read low 0.996 | S. cerevisiae deletion strains, locus YLL041C, strain sdh2, active compounds read low 0.982 | S. cerevisiae deletion strains, locus YLR027C, strain aat2, active compounds read low 0.988 | S. cerevisiae deletion strains, locus YLR039C, strain RIC1, active compounds read low 1 | S. cerevisiae deletion strains, locus YLR058C, strain SHM2, active compounds read low 1.01 | S. cerevisiae deletion strains, locus YLR102C, strain apc9, active compounds read low 1 | S. cerevisiae deletion strains, locus YLR113W, strain HOG1, active compounds read low 1.01 | S. cerevisiae deletion strains, locus YLR221C, strain rsa3, active compounds read low 1 | S. cerevisiae deletion strains, locus YLR258W, strain gsy2, active compounds read low 1 | S. cerevisiae deletion strains, locus YLR262C, strain YPT6 (second series), active compounds read low 0.982 | S. cerevisiae deletion strains, locus YLR262C, strain YPT6, active compounds read low 1.07 | S. cerevisiae deletion strains, locus YLR268W, strain sec22, active compounds read low 0.998 | S. cerevisiae deletion strains, locus YLR320W, strain mms22, active compounds read low 1.01 | S. cerevisiae deletion strains, locus YLR342W, strain FKS1 (second series), active compounds read low 1.01 | S. cerevisiae deletion strains, locus YLR342W, strain FKS1, active compounds read low 0.994 | S. cerevisiae deletion strains, locus YLR357W, strain rsc2, active compounds read low 0.989 | S. cerevisiae deletion strains, locus YLR370C, strain arc18, active compounds read low 0.998 | S. cerevisiae deletion strains, locus YLR371W, strain rom2, active compounds read low 0.985 | S. cerevisiae deletion strains, locus YLR384C, strain iki3, active compounds read low 0.984 | S. cerevisiae deletion strains, locus YLR418C, strain cdc73, active compounds read low 1.03 | S. cerevisiae deletion strains, locus YML016C, strain PPZ1, active compounds read low 0.996 | S. cerevisiae deletion strains, locus YML032C, strain rad52, active compounds read low 1.01 | S. cerevisiae deletion strains, locus YML120C, strain ndi1, active compounds read low 0.99 | S. cerevisiae deletion strains, locus YML124C, strain tub3, active compounds read low 1 | S. cerevisiae deletion strains, locus YMR058W, strain fet3, active compounds read low 0.978 | S. cerevisiae deletion strains, locus YMR078C, strain ctf18, active compounds read low 0.996 | S. cerevisiae deletion strains, locus YMR125W, strain sto1, active compounds read low 0.98 | S. cerevisiae deletion strains, locus YMR129W, active compounds read low 0.994 | S. cerevisiae deletion strains, locus YMR205C, strain PFK2, active compounds read low 0.992 | S. cerevisiae deletion strains, locus YMR223W, strain ubp8, active compounds read low 1.01 | S. cerevisiae deletion strains, locus YMR231W, strain pep5, active compounds read low 0.978 | S. cerevisiae deletion strains, locus YMR263W, strain SAP30, active compounds read low 1.02 | S. cerevisiae deletion strains, locus YMR307W, strain GAS1, active compounds read low 1.03 | S. cerevisiae deletion strains, locus YNL067W, strain RPL9B, active compounds read low 1.03 | S. cerevisiae deletion strains, locus YNL071W, strain lat1, active compounds read low 0.992 | S. cerevisiae deletion strains, locus YNL128W, strain TEP1, active compounds read low 0.988 | S. cerevisiae deletion strains, locus YNL153C, strain GIM3, active compounds read low 1.02 | S. cerevisiae deletion strains, locus YNL183C, strain NPR1, active compounds read low 0.941 | S. cerevisiae deletion strains, locus YNL209W, strain ssb2, active compounds read low 0.987 | S. cerevisiae deletion strains, locus YNL233W, strain BNI4, active compounds read low 1.02 | S. cerevisiae deletion strains, locus YNL248C, strain rpa49, active compounds read low 0.981 | S. cerevisiae deletion strains, locus YNL250W, strain rad50, active compounds read low 1.03 | S. cerevisiae deletion strains, locus YNL271C, strain bni1, active compounds read low 1 | S. cerevisiae deletion strains, locus YNL298W, strain CLA4, active compounds read low 1.02 | S. cerevisiae deletion strains, locus YNL307C, strain MCK1, active compounds read low 1.02 | S. cerevisiae deletion strains, locus YNL322C, strain KRE1 (second series), active compounds read low 0.994 | S. cerevisiae deletion strains, locus YNR049C, strain mso1, active compounds read low 0.987 | S. cerevisiae deletion strains, locus YNR052C, strain pop2, active compounds read low 1.02 | S. cerevisiae deletion strains, locus YOL012C, strain htz1 1 | S. cerevisiae deletion strains, locus YOL147C, strain pex11, active compounds read low 1.01 | S. cerevisiae deletion strains, locus YOR001W, strain rrp6, active compounds read low 0.986 | S. cerevisiae deletion strains, locus YOR061W, strain CKA2, active compounds read low 0.991 | S. cerevisiae deletion strains, locus YOR069W, strain VPS5, active compounds read low 1 | S. cerevisiae deletion strains, locus YOR070C, strain gyp1, active compounds read low 1.01 | S. cerevisiae deletion strains, locus YOR080W, strain dia2, active compounds read low 1 | S. cerevisiae deletion strains, locus YOR083W, strain WHI5, active compounds read low 0.995 | S. cerevisiae deletion strains, locus YOR106W, strain vam3, active compounds read low 1 | S. cerevisiae deletion strains, locus YOR136W, strain idh2, active compounds read low 1.01 | S. cerevisiae deletion strains, locus YOR144C, strain elg1, active compounds read low 1.01 | S. cerevisiae deletion strains, locus YOR184W, strain ser1, active compounds read low 0.996 | S. cerevisiae deletion strains, locus YOR231W, strain MKK1, active compounds read low 0.981 | S. cerevisiae deletion strains, locus YOR265W, strain rbl2, active compounds read low 0.99 | S. cerevisiae deletion strains, locus YOR270C, strain vph1, active compounds read low 0.943 | S. cerevisiae deletion strains, locus YOR290C, strain snf2, active compounds read low 1 | S. cerevisiae deletion strains, locus YOR316C, strain cot1, active compounds read low 1.02 | S. cerevisiae deletion strains, locus YPL051W, strain arl3, active compounds read low 1.03 | S. cerevisiae deletion strains, locus YPL078C, strain atp4, active compounds read low 0.989 | S. cerevisiae deletion strains, locus YPL106C, strain sse1, active compounds read low 1 | S. cerevisiae deletion strains, locus YPL240C, strain hsp82, active compounds read low 0.995 | S. cerevisiae deletion strains, locus YPL256C, strain CLN2, active compounds read low 0.968 | S. cerevisiae deletion strains, locus YPR119W, strain clb2, active compounds read low 1.01 | S. cerevisiae deletion strains, locus YPR141C, strain kar3, active compounds read low 1 | S. cerevisiae deletion strains, locus YPR163C, strain tif3, active compounds read low 1.01 | S. cerevisiae deletion strains, locus YPR167C, strain met16, active compounds read low 1 | S. cerevisiae deletion strains, strain wtn01, active compounds read low 0.984 | S. cerevisiae strains, strain wild type, active compounds read low 0.991
